In PubChem BioAssay (Tox21):
Records with an inconclusive call do not appear. Active and inactive are the calls of the source. Unless noted, calls follow the shape of the full dose curve.

Legend:
[1] = qHTS assay to identify small molecule agonists of the vitamin D receptor (VDR) signaling pathway - cell viability counter screen (AID 743224; active = well fitted curve in the direction sought with a large enough effect in the repeat runs; an effect the other way counts as inactive or inconclusive; also: series mostly up to about 63 µM; % is scaled to controls: 0 for no effect and ±100 for the full control effect; nearly all actives have a fitted effect of over 50% in size)
How it was run: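 Compounds were pin-transferred onto VDR-bla cells plated 4 h earlier; following 16 h incubation at 37C, cell viability was quantified by CellTiter-Glo luminescence after 30 min at room temperature.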

[2] = qHTS assay to identify small molecule antagonists of the vitamin D receptor (VDR) signaling pathway - cell viability counter screen (AID 743225; active = well fitted curve in the direction sought with a large enough effect in the repeat runs; an effect the other way counts as inactive or inconclusive; also: % is scaled to controls: 0 for no effect and ±100 for the full control effect; nearly all actives have a fitted effect of over 50% in size)
How it was run: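 Cells (VDR-UAS-bla HEK 293T) are plated, rested 4 h at 37C, dosed with compound and 3 nM final 1-alpha,25-dihydroxy vitamin D3, and incubated 16 h. Viability is taken from CellTiter-Glo luminescence in the reporter wells.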

[3] = qHTS assay to identify small molecule agonists of the NFkB signaling pathway (AID 1159509; active = well fitted curve in the direction sought with a large enough effect in the signal ratio in the repeat runs, not every such curve was filed as active; the % refers to the signal ratio; also: series mostly up to about 61 µM; % is scaled to controls: 0 for no effect and ±100 for the full control effect)
How it was run: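 Beta-lactamase reporter assay run in quantitative high-throughput format on an NF-kB-responsive ME-180 line, with 5 hr compound treatment and a FRET-based blue/green fluorescence readout.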

[4] = qHTS assay to identify small molecule agonists of the NFkB signaling pathway - cell viability counter screen (AID 1159515); also: series mostly up to about 61 µM; % is scaled to controls: 0 for no effect and ±100 for the full control effect; nearly all actives have a fitted effect of over 55% in size
How it was run: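 Parallel cytotoxicity counter screen in ME-180 cells carrying an NFkB-response-element beta-lactamase reporter, 2,000 cells/well. Compound exposure lasted 5 hr at 37 C, 5% CO2. Cell viability was quantified by CellTiter-Glo luminescence.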

[5] = qHTS assay to identify small molecule agonists of the endoplasmic reticulum stress response signaling pathway (AID 1159516; active = well fitted activation curve with a large enough effect in the signal ratio in the repeat runs, not every such curve was filed as active; the % refers to the signal ratio; also: % is scaled to controls: 0 for no effect and ±100 for the full control effect)
How it was run: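 Using a HeLa line with an ESRE-driven beta-lactamase gene, agonist activity was measured by FRET substrate fluorescence (460 and 530 nm emission) after cells were treated with compounds for 5 hr at 37 C and 5% CO2.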

[6] = qHTS assay to identify small molecule agonists of the endoplasmic reticulum stress response signaling pathway - cell viability counter screen (AID 1159517);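 also: HeLa cells carrying an ER stress response element beta-lactamase reporter; series mostly up to about 61 µM; % is scaled to controls: 0 for no effect and ±100 for the full control effect; nearly all actives have a fitted effect of over 50% in size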
How it was run: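 Steps: seed 1,500 ESRE-bla HeLa cells per well; incubate overnight at 37 C, 5% CO2; add compounds in DMSO for 5 hr; run FRET substrate 2 hr RT; add CellTiter-Glo, wait 30 min, read luminescence.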

[7] = qHTS assay to identify small molecule antagonists of the retinoid-related orphan receptor gamma (ROR-gamma) signaling pathway - cell viability counter screen (AID 1159520; active = well fitted curve in the direction sought with a large enough effect in the repeat runs; an effect the other way counts as inactive or inconclusive; also: % is scaled to controls: 0 for no effect and ±100 for the full control effect; nearly all actives have a fitted effect of over 50% in size)
How it was run: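 Tet-on ROR gamma CHO cells were given compounds for 2 hr, then doxycycline hyclate at 1 uM final, and incubated 16 hr at 37 C. Viability was measured as ATP content by CellTiter-Glo luminescence.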

[8] = target: Nuclear receptor ROR-gamma (Homo sapiens) (UniProt P51449); assay: qHTS assay to identify small molecule antagonists of the retinoid-related orphan receptor gamma (ROR-gamma) signaling pathway (AID 1159521; active = well fitted curve in the direction sought with a large enough effect in the repeat runs; an effect the other way counts as inactive or inconclusive)
How it was run: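 RORγ antagonism is scored from reduced reporter luminescence in Tet-on CHO cells. Induction used 1 uM final doxycycline hyclate for 16 h at 37 C, following a 2 h compound exposure.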

[9] = qHTS assay to identify small molecule agonists of the AP-1 signaling pathway (AID 1159526); also: % is scaled to controls: 0 for no effect and ±100 for the full control effect
[10] = qHTS assay to identify small molecule agonists of the AP-1 signaling pathway - cell viability counter screen (AID 1159525); also: nearly all actives have a fitted effect of over 55% in size
How it was run: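 Same-well cytotoxicity counter screen of the Tox21 10K library in ME-180 cells. The readout is ATP-dependent luminescence after 5 h compound treatment. Data are normalised to DMSO and tetra n-octyl ammonium bromide controls.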

CCCC(=O)O[C@]1(C(=O)CO)CC[C@H]2[C@@H]3CCC4=CC(=O)CC[C@]4(C)[C@H]3[C@@H](O)C[C@@]21C
inactive: Potency [1] | Potency [2] | outcome [3] | outcome [4] | outcome [5] | outcome [6] | outcome [7] | Potency [8] | outcome [9]

CN1CC(=O)NC1=N
inactive: Potency [1] | Potency [2] | outcome [3] | outcome [4] | outcome [5] | outcome [6] | outcome [7] | Potency [10] | outcome [9]

COc1ccc(CCN(C)CCCC(C#N)(c2cc(OC)c(OC)c(OC)c2)C(C)C)cc1OC (centres undefined)
inactive: Potency [1] | Potency [2] | outcome [3] | outcome [4] | outcome [5] | outcome [6] | outcome [7] | Potency [10] | outcome [9]

COc1nc(N)nc2c1ncn2[C@@H]1O[C@H](CO)[C@@H](O)[C@@H]1O
inactive: Potency [1] | Potency [2] | outcome [3] | outcome [4] | outcome [5] | outcome [6] | outcome [7] | Potency [10] | outcome [9]

COc1cc(C(=O)N2CCCCCCC2)cc(OC)c1OC
inactive: Potency [1] | Potency [2] | outcome [3] | outcome [4] | outcome [5] | outcome [6] | outcome [7] | Potency [8] | outcome [9]

N=C(N)c1ccccc1
inactive: Potency [1] | outcome [3] | outcome [4] | outcome [5] | outcome [6] | outcome [9]

CCO/C([O-])=N/c1c[n+](N2CCOCC2)no1
inactive: Potency [1] | Potency [2] | outcome [3] | outcome [5] | outcome [6] | outcome [7] | Potency [8] | Potency [10] | outcome [9]

FC1(F)C(F)(F)C(F)(F)C2(F)C(F)(F)C(F)(F)C(F)(F)C(F)(F)C2(F)C1(F)F (centres undefined)
inactive: Potency [1] | Potency [2] | outcome [3] | outcome [4] | outcome [5] | outcome [6] | Potency [8] | Potency [10] | outcome [9]

OC(CCN1CCCCC1)(c1ccccc1)C1CC2C=CC1C2 (centres undefined)
inactive: Potency [2] | outcome [3] | outcome [4] | outcome [5] | outcome [6] | Potency [8] | Potency [10] | outcome [9]

N[C@@H](C(=O)N[C@@H]1C(=O)N2C(C(=O)O)=C(Cl)CS[C@H]12)c1ccccc1
inactive: activity change, negative = cytotoxicity [1] 12.3% [at 13.2 µM] | viability change, negative = cytotoxic [2] -2.62% [at 6.95 µM] | activation [3] -0.195% [at 6.95 µM] | activity, negative = cytotoxic [4] 6.68% [at 6.95 µM] | activation [5] 4.99% [at 6.95 µM] | activity change, negative = cytotoxicity [6] 11.8% [at 6.95 µM] | activity change, negative = inhibition [8] 46.6% [at 8.39 µM] | viability change, negative = cytotoxic [10] 3.61% [at 6.97 µM] | activation [9] 0.719% [at 6.97 µM]

CC(C)NC(=O)NC(C)C
inactive: Potency [1] | Potency [2] | outcome [3] | outcome [4] | outcome [5] | outcome [6] | Potency [10] | outcome [9]

COc1ccc2c(c1)CCCC2=O
inactive: Potency [1] | Potency [2] | outcome [3] | outcome [4] | outcome [5] | outcome [6] | outcome [7] | outcome [9]

NCCCNCCSP(=O)(O)O
inactive: activity change, negative = cytotoxicity [1] 6.38% [at 13.2 µM] | viability change, negative = cytotoxic [2] 2.84% [at 6.95 µM] | activation [3] 0.134% [at 6.95 µM] | activity, negative = cytotoxic [4] 0.56% [at 6.95 µM] | activation [5] 0.0202% [at 6.95 µM] | activity change, negative = cytotoxicity [6] 10.1% [at 6.95 µM] | activity, negative = cytotoxicity [7] 4.74% [at 8.39 µM] | viability change, negative = cytotoxic [10] -1.42% [at 6.97 µM] | activation [9] -2.28% [at 6.97 µM]

NCCc1cnc[nH]1
inactive: Potency [1] | Potency [2] | outcome [3] | outcome [4] | outcome [5] | outcome [6] | outcome [9]

NC(=O)Nc1ccccc1
inactive: Potency [1] | Potency [2] | outcome [3] | outcome [5] | outcome [6] | outcome [7] | Potency [8] | Potency [10] | outcome [9]

O=Cc1cccc([N+](=O)[O-])c1
inactive: Potency [1] | Potency [2] | outcome [3] | outcome [4] | outcome [5] | outcome [6] | Potency [8] | Potency [10] | outcome [9]

C=C(C)C(=O)OCCCCCCCC(C)C
inactive: Potency [1] | Potency [2] | outcome [3] | outcome [5] | outcome [6] | outcome [7] | Potency [8] | Potency [10] | outcome [9]

CN(C)CCCSc1ccccc1NC(=O)/C=C/c1ccccc1
inactive: Potency [1] | Potency [2] | outcome [3] | outcome [5] | outcome [6] | outcome [7] | Potency [8] | Potency [10] | outcome [9]

O=c1[nH]c(=O)n([C@H]2C[C@H](O)[C@@H](CO)O2)cc1I
inactive: Potency [1] | Potency [2] | outcome [3] | outcome [4] | outcome [5] | outcome [6] | Potency [8] | Potency [10] | outcome [9]

C=C1CC[C@H]2C[C@@H]1C2(C)C
inactive: Potency [1] | Potency [2] | outcome [3] | outcome [4] | outcome [5] | outcome [6] | Potency [10] | outcome [9]

CC(=O)CC(C)(C)C1CCCCC1
inactive: Potency [1] | Potency [2] | outcome [3] | outcome [4] | outcome [5] | outcome [6] | Potency [10] | outcome [9]
